Assay results from the supplement of paper PMC4723716.

Test system: Plasmodium falciparum NF54 gametocytes
Assay: viability index relative to DMSO control (fraction); higher = less gametocyte killing
Details: 12.5 µM, incubation time: 72 h
How it was run: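 Each stage (I–V) of P. falciparum NF54 gametocytes was incubated with compound at 12.5 µM in 384-well plates, in 40 µl of serum-containing medium at 0.50% gametocytemia and 1.25% hematocrit, for 72 hr at 37°C under low oxygen. After 5 µl of 5 µM MitoTracker Red CMXRos was added for 20 min, 5 µl from each well was moved into 40 µl of 500 nM dye in serum-free medium and imaged across three fields after 30 min. The viability index is the gametocyte particle count divided by the plate mean of the solvent-only wells.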

[1] = gametocyte stage: Stage I viability index
[2] = gametocyte stage: Stage II viability index
[3] = gametocyte stage: Stage III viability index
[4] = gametocyte stage: Stage IV viability index
[5] = gametocyte stage: Stage V viability index

| SMILES | viability index [1] | viability index [2] | viability index [3] | viability index [4] | viability index [5] |
| --- | --- | --- | --- | --- | --- |
| Oc1ccc(Br)cc1CN1CCN(Cc2cccc(F)c2)CC1 | 0.0385 | 0.0899 | 0.0787 | 0.196 | 0.273 |
| COc1ccc(CN2CCN(Cc3ccccc3)CC2)c(O)c1 | 0.0656 | 0.0974 | 0.362 | 0.57 | 0.494 |
| O=C(CCc1ccco1)NC1CCN(CC2(c3ccc(Cl)cc3)CCC2)CC1 | 0.103 | 0.412 | 0.854 | 0.903 | 1.05 |
| COc1cc(CNCCc2ccc(Cl)cc2)cc(OC)c1O | 0.049 | 0.44 | 0.801 | 1.01 | 0.896 |
| Oc1ccc(Br)cc1CN1CCN(Cc2ccc(Cl)cc2)CC1 | 0.0201 | 0.0916 | 0.422 | 0.595 | 0.455 |
| CCCCCCc1cc(O)c2c3c(c(=O)oc2c1)CCC(C)C3 (stereo not given) | 0.291 | 0.329 | 0.578 | 0.608 | 0.74 |
| C=CC12CCN(CC1)C(C(O)c1ccnc3ccc(OC)cc13)C2 (stereo not given) | 1.08 | 1.08 | 1.13 | 0.976 | 1.1 |
| CCOc1cc(CNC(C)C(O)c2ccccc2)cc(Cl)c1OCC (stereo not given) | 0.137 | 0.337 | 0.634 | 0.729 | 0.791 |
| Oc1ccc(C(=C(Cl)Cl)c2ccc(O)cc2)cc1 | 0.596 | 0.301 | 0.741 | 0.756 | 0.584 |
| CCOc1c(Cl)cc(CNC(C)C(O)c2ccccc2)cc1OC (stereo not given) | 0.0917 | 0.317 | 0.584 | 0.754 | 1.14 |
| CCCc1cc(O)c2c3c(c(=O)oc2c1)CN(C)CC3 | 0.134 | 0.296 | 0.649 | 0.827 | 0.637 |
| CN(N=O)C1=C(NC2CCCCC2)C(=O)c2ccccc2C1=O | 0.00787 | 0.0183 | 0.309 | 0.456 | 0.234 |
